Source: PubChem
ELG1 genotoxic: genotoxicity induction in ELG1-luciferase HEK293T cells | HEK293T ELG1-luciferase reporter, luminescence, 16 h | Potency, µM (top dose mostly 46 µM), without a hit: top-dose activity change, positive = activation, actives largely listed as activators | hit rate 1.3% among 330,000; note: % of control where 0% means no effect; nearly all actives have a fitted effect of over 60% in size
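After overnight (16 hr) compound treatment at 37 °C, ELG1-luciferase HEK293T cells were lysed with ONE-Glo; luminescence quantified 30 min later at room temperature.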
NPC1 prom act: activators of NPC1 promoter | Huh7 NPC1 promoter luciferase reporter, 24 h | hit rate 2.4% among 320,000 | Potency, µM (titrated, usually from 9.22 µM), without a hit: at the highest dose activation, usual class: activators | AID 485313; note: % of control where 0% means no effect; nearly all actives have a fitted effect of over 60% in size
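Huh7 cells stably carrying NPC1 promoter–luciferase, plated in Opti-MEM with 10% FBS for 2 h, were exposed to compound in DMSO for 24 h at 37 °C; luciferase reagent was added for 10 min and luminescence read.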
Rab9 promoter act: activators of Rab9 promoter; AID 485297; Potency, µM (doses to about 9.22 µM), for the others: at the top dose activation, negative = inhibition, hits mostly activators; Huh7 Rab9 promoter-luciferase reporter, luminescence, 24 h; hit rate 2.8% among 320,000; note: % of control where 0% means no effect; nearly all actives have a fitted effect of over 60% in size
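Steps: seed 1500 Huh7 Rab9-luc cells per well, rest 2 h at 37 °C; add compound in DMSO; incubate 24 h; add luciferase reagent, 10 min ambient; read luminescence.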
ELG1 repair inh: inhibitors of ELG1-dependent DNA repair in HEK293T cells. HEK293T ELG1-luciferase reporter, luminescence, 16 h; DNA damage induced by 5-fluorouridine. Potency, µM (titrated, usually from 46.1 µM), inactives show top-dose activity change, negative = inhibition, actives largely listed as inhibitors. hit rate 2.3% among 330,000; note: % is set by controls: 0 for no effect and ±100 for the full control effect; nearly all actives have a fitted effect of over 55% in size
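In this reporter screen, reduction of luminescence relative to DMSO vehicle indicated activity. Compounds and 5-fluorouridine were added together to 2,000 cells per well, incubated for 16 hr at 37 °C, then developed with ONE-Glo.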
FLuc modulator: firefly luciferase modulation, counter-screen for miR-21 project. purified FLuc, Km substrates, luminescence inhibition. AID 588342. P08659. Potency, µM (top dose mostly 57.5 µM), for the others: at the top dose activity change, negative = inhibition, hits mostly inhibitors. hit rate 6.9% among 360,000;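 note: plate controls were vehicle for no effect and reference inhibitor for full effect; nearly all actives have a fitted effect of over 55% in size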
Target sequence (P08659 whole entry, looked up): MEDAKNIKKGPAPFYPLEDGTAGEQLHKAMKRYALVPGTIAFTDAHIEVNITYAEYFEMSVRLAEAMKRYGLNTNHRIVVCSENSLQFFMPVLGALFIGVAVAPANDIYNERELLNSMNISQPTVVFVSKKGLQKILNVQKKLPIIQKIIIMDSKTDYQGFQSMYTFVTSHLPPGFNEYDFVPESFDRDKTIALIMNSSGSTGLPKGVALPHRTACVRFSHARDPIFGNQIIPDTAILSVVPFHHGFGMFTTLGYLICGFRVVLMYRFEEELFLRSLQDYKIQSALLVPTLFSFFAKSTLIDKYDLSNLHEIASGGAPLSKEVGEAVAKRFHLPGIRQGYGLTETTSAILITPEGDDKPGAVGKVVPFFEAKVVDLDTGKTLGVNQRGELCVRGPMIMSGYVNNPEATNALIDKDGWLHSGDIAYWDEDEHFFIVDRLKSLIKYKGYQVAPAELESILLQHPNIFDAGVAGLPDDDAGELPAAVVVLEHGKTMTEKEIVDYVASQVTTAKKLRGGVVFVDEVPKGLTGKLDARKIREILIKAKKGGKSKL
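Biochemical qHTS of compounds, final roughly 60 µM downward over six points, against 10 nM purified firefly luciferase using Km concentrations of substrates (10 uM D-luciferin, 10 uM ATP) in Tris acetate pH 7.5 buffer; luminescence output.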
SMN2 splice enh: enhancers of SMN2 splice variant expression; hit rate 2.8% among 210,000; HEK293 SMN2-luciferase splicing reporter, luminescence, 30-36 h; Potency, µM (titrated, usually from 46.1 µM), without a hit: at the highest dose activity change, positive = activation, usual class: activators; note: % of control where 0% means no effect; nearly all actives have a fitted effect of over 55% in size
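qHTS luciferase splicing reporter: luminescence rises when SMN2 exon 7 is included in transfected HEK293 cells. Compound exposure lasted 30-36 h at 37C, with 4.5 mM final sodium butyrate as control, followed by a ONE-Glo read.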
Active calls of the source: *; [ ] = dose if it differs, or a comment. Only some compounds are listed: those with a hit (about 9.2% of all), similar ones and a draw of the others. Calls come from the whole dose curve; as a rule, active = well fitted curve in the direction sought with a large enough effect; inconclusive = small, poorly fitted or top-dose-only effect, or another doubt; inactive = no such curve, though single readings can be large; an effect the other way counts as inactive or inconclusive. Potency is the fitted concentration of half-maximal effect.

What do the screens show for `COc1cccc(-n2ccn(CC(=O)NCCc3ccccc3)c(=O)c2=O)c1`?
ELG1 genotoxic: -0.1%[9.26 µM]; NPC1 prom act: 3.3%; Rab9 promoter act: -2.1%; ELG1 repair inh: 0.0%; FLuc modulator: 0.4%

How did COc1ccc(C(=O)/C=C(\C)NCc2ccc3c(c2)OCO3)cc1 do in these assays?
ELG1 genotoxic: -0.1%; NPC1 prom act: -1.9%; Rab9 promoter act: 0.1%; ELG1 repair inh: 11.3%; FLuc modulator: -15.7%

Results for O=C(c1cccc(S(=O)(=O)Nc2ccccc2Cl)c1)N1CCN(c2ccccc2O)CC1 ?
ELG1 genotoxic: -0.6%; NPC1 prom act: 0.1%; Rab9 promoter act: -3.7%; ELG1 repair inh: -2.7%; FLuc modulator: 0.5%

How did CC(=O)Nc1sc(N/N=C\c2ccco2)nc1-c1cccs1 do in these assays?
ELG1 genotoxic: 1.7%; NPC1 prom act: -1.9%; Rab9 promoter act: 16.4%; ELG1 repair inh: -1.7%; FLuc modulator: 16.9µM*; SMN2 splice enh: -11.2%

What do the screens show for `O=[N+]([O-])c1cccc(-c2ccc(SCc3ccccn3)nn2)c1`?
ELG1 genotoxic: inconclusive; NPC1 prom act: inconclusive; Rab9 promoter act: 3.98µM*; ELG1 repair inh: inconclusive; FLuc modulator: 26.9µM*; SMN2 splice enh: inconclusive

How did COc1ccc(/C=N/NC(=O)c2nc(-c3ccccc3)cc(-c3ccccc3)n2)cc1 do in these assays?
ELG1 genotoxic: 1.2%; NPC1 prom act: 1.4%; Rab9 promoter act: 2.6%; ELG1 repair inh: 6.51µM*; FLuc modulator: 2.69µM*; SMN2 splice enh: -31.9%

Results for Cc1cc(NC(=O)c2noc3c2CCCCC3)nn1Cc1ccc(Cl)cc1 ?
ELG1 genotoxic: 0.0%; NPC1 prom act: -3.8%; Rab9 promoter act: -3.4%; ELG1 repair inh: 1.5%; FLuc modulator: 13.5µM*; SMN2 splice enh: -34.5%

Results for COc1cccc2cc(C(=O)NCc3ccco3)c(=Nc3ccc(C(=O)O)cc3)oc12 ?
ELG1 genotoxic: 20.6µM*; NPC1 prom act: 12.1%; Rab9 promoter act: 0.9%; ELG1 repair inh: inconclusive; FLuc modulator: inconclusive; SMN2 splice enh: -50.9%

What do the screens show for `NNC(=O)COc1ccc(C(F)(F)F)cc1`?
ELG1 genotoxic: 0.3%; NPC1 prom act: -0.5%; Rab9 promoter act: -0.8%; ELG1 repair inh: 11.8%; FLuc modulator: -2.4%; SMN2 splice enh: -5.7%

How did O=C(NC1=NCCS1)C12CC3CC(C1)CC(C(=O)NC1=NCCS1)(C3)C2 do in these assays?
ELG1 genotoxic: -23.3%; NPC1 prom act: 1.6%; Rab9 promoter act: -4.8%; ELG1 repair inh: 23.1µM*; FLuc modulator: 1.1%; SMN2 splice enh: -12.4%

What do the screens show for `Cc1ccc(NC(=O)Cc2nnc(SCC(=O)Nc3ccccc3)n2C)cc1`?
ELG1 genotoxic: 0.0%; NPC1 prom act: 1.4%; Rab9 promoter act: -5.7%; ELG1 repair inh: 8.8%; FLuc modulator: 19µM*; SMN2 splice enh: 4.8%

Results for Cc1ccccc1C(=O)Oc1cc(N)n(S(C)(=O)=O)n1 ?
ELG1 genotoxic: 2.1%; NPC1 prom act: 4.4%; Rab9 promoter act: -8.4%; ELG1 repair inh: inconclusive; FLuc modulator: inconclusive; SMN2 splice enh: 7.5%

What do the screens show for `Nc1c(N2CCN(c3ccccc3)CC2)c2ccccc2oc1=O`?
ELG1 genotoxic: -32.4%; NPC1 prom act: 1.1%; Rab9 promoter act: 8.0%; ELG1 repair inh: 18.4µM*; FLuc modulator: -1.6%; SMN2 splice enh: -29.5%

How did [ClH+][Cu][ClH+].[Cu].[OH2+]c1ccc2ccccc2c1CN1CCCCC1.[OH2+]c1ccc2ccccc2c1CN1CCCCC1 do in these assays?
SMN2 splice enh: -24.2%[9.22 µM]

Results for COc1ccc(-c2nc3nc(C)c(Cc4ccccc4)c(=O)n3[nH]2)cc1 ?
ELG1 genotoxic: inconclusive; NPC1 prom act: 13.0%; Rab9 promoter act: 13.7%; ELG1 repair inh: inconclusive; FLuc modulator: 9.53µM*; SMN2 splice enh: inconclusive

What do the screens show for `CCN(CC)S(=O)(=O)c1cccc(C(=O)N/N=C(\C)c2cccs2)c1`?
ELG1 genotoxic: inconclusive; NPC1 prom act: 3.55µM*; Rab9 promoter act: 3.16µM*; ELG1 repair inh: inconclusive; FLuc modulator: 10.7µM*; SMN2 splice enh: 11.2µM*

What do the screens show for `Cc1cnc(C(=O)N2CCc3c([nH]c4ccccc34)C2c2ccc(F)cc2)cn1` (configuration not stated)?
ELG1 genotoxic: -4.5%; NPC1 prom act: -0.2%; Rab9 promoter act: -2.8%; ELG1 repair inh: inconclusive; FLuc modulator: -3.0%

Results for CC(NS(=O)(=O)c1ccc(Cl)cc1)C(=O)N1CCOCC1 (configuration not stated) ?
ELG1 genotoxic: 0.9%; NPC1 prom act: -4.2%; Rab9 promoter act: -0.4%; ELG1 repair inh: 9.1%; FLuc modulator: -1.2%

What do the screens show for `COCCNC(=O)c1cc(OC)c(OC)cc1[N+](=O)[O-]`?
ELG1 genotoxic: 1.2%; NPC1 prom act: 1.0%; Rab9 promoter act: -16.5%; ELG1 repair inh: 3.7%; FLuc modulator: -11.0%; SMN2 splice enh: -1.4%

Results for O=C(N/N=C/c1cccs1)c1ccccn1 ?
ELG1 genotoxic: inconclusive; NPC1 prom act: 3.55µM*; Rab9 promoter act: 2.51µM*; ELG1 repair inh: inconclusive; FLuc modulator: 10.7µM*; SMN2 splice enh: 25.1µM*

How did Cc1ccc(N(CC(=O)N2CCN(c3cc(C)ccc3C)CC2)S(=O)(=O)c2c(C)nn(C)c2C)cc1 do in these assays?
FLuc modulator: -8.0%; SMN2 splice enh: -16.7%

How did O=C(O)c1ccc(N/N=C/c2c[nH]c3ccccc23)cc1 do in these assays?
ELG1 genotoxic: inconclusive; NPC1 prom act: -9.3%; Rab9 promoter act: -5.3%; ELG1 repair inh: inconclusive; FLuc modulator: 0.426µM*

How did CN(C)c1ccc(-c2nc3ccc(Cl)cn3c2Nc2ccc3c(c2)OCCO3)cc1 do in these assays?
FLuc modulator: inconclusive; SMN2 splice enh: 10.4%

Results for Cc1oc2ncnc(N3CCOCC3)c2c1C(=O)N1CCN(c2cccc(C(F)(F)F)c2)CC1 ?
FLuc modulator: 0.8%

How did Cc1cccn2cc(-c3cccc(NC(=O)c4cccs4)c3)nc12 do in these assays?
ELG1 genotoxic: 4.6%; NPC1 prom act: 12.5%; Rab9 promoter act: 24.5%; ELG1 repair inh: inconclusive; FLuc modulator: 4.78µM*; SMN2 splice enh: 18.4%

Results for CSc1ccc(CNc2ccc(Cl)cc2)cc1 ?
ELG1 genotoxic: 26.9%; NPC1 prom act: 24.5%; Rab9 promoter act: inconclusive; ELG1 repair inh: inconclusive; FLuc modulator: 15.1µM*; SMN2 splice enh: 15.0%

What do the screens show for `O=S(=O)(c1cccc(-c2nc3ccccc3s2)c1)N1CCOCC1`?
ELG1 genotoxic: 2.3%; NPC1 prom act: 5.5%; Rab9 promoter act: 0.1%; ELG1 repair inh: -1.4%; FLuc modulator: inconclusive; SMN2 splice enh: -17.6%
